The campaign covered roughly 290,000 compounds. About 3,000 (1%) were called active. The sample holds actives, similar compounds and a random draw of the others, so the mix is not that of the screen. No rule for the calls is given here.
Target: Polyadenylate-binding protein 1 (Homo sapiens) (UniProt P11940)
Assay: PABP poly(A) RNA binding inhibitors, primary screen, biochemical, fluorescence polarization, uHTS (AID 2014);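 also: calls also rest on retests at 20 µM and on dose response follow-up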
Conditions: stronger effect = higher value

Chain of Polyadenylate-binding protein 1 (Homo sapiens) (P11940 whole entry, looked up): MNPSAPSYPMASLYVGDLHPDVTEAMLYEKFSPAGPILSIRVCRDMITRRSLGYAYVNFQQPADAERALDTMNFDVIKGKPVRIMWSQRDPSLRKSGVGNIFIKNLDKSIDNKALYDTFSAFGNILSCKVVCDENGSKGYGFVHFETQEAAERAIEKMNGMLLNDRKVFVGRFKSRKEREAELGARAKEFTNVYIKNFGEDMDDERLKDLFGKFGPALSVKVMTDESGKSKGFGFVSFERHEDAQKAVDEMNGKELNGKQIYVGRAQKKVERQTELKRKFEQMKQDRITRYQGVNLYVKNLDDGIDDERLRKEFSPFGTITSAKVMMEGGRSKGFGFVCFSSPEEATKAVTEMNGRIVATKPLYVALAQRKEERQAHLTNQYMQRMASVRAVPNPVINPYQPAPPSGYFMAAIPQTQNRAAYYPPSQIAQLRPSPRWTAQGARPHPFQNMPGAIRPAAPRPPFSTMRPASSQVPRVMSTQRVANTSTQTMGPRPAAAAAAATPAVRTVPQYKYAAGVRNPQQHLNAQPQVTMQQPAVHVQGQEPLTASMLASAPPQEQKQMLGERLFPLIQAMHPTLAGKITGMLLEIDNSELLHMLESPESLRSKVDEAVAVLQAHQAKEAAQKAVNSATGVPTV

Structure (SMILES) | inhibition (at 35 µM) | inhibition (confirmation repeats, at 20 µM)
O=C(CCCN1C(=O)/C(=C\c2ccco2)SC1=S)Nc1cccc2ccccc12 | 4.3% (inactive) | -3.6%
Cc1cc2c(cc1C)[n+](C)cn2CC(O)COCC1CC=CCC1 (configuration not stated) | 77.8% (active) | –
COc1cccc(NC(=O)N2CCCC2C(=O)NC2CCCCC2)c1 (configuration not stated) | -0.6% (inactive) | –
O=C(O)c1ccc(OCC2CCCO2)cc1 (configuration not stated) | 6.4% (inactive) | –
Cc1cccn2c(=O)c3cc(C(=O)NCC4CCCO4)c(=N)n(Cc4ccc(F)cc4)c3nc12 (configuration not stated) | -1% (inactive) | –
O=C(NCCc1ccc(Cl)cc1)C1CCCN1C(=O)NCc1ccccc1 (configuration not stated) | -1.3% (inactive) | –
CC1(c2ccc3ccccc3c2)NC(=O)N(CC(N)=O)C1=O (configuration not stated) | -4.5% (inactive) | –
CCOC(=O)[C@@H]1[C@H]2COc3cc(OC)ccc3[C@@H]2N2C(=O)N(c3cccc(C)c3)C(=O)[C@@]12C | 7.6% (inactive) | –
O=C(CN(c1ccc2c(c1)OCCO2)S(=O)(=O)c1ccccc1)Nc1ccc2c(c1)OCO2 | -3.5% (inactive) | –
O=[N+]([O-])c1ccccc1/C=C/CN1CCC(O)CC1 | 4.7% (inactive) | –
Oc1c(Cl)cc(Cl)c(Cl)c1Cc1c(O)c(Cl)cc(Cl)c1Cl | -1.5% (active) | 84.7%
CC(C)C[C@@H](CO)N1CCN(Cc2ccc(O)cc2)CCC1=O | 1.4% (inactive) | –
C/C(=C\c1ccco1)C1Nc2cccc3cccc(c23)N1 | 116% (active) | –
Cc1ccc2nc3c(cc(C(=O)NCCc4ccccc4)c(=N)n3CC3CCCO3)c(=O)n2c1 (configuration not stated) | 83.3% (active) | –
O=C1CCNCCN1[C@H](CO)Cc1ccccc1 | -8.7% (inactive) | –
COc1cccc(N(C(=O)CNC(=O)c2ccco2)C(C(=O)NC2CCCCC2)c2cccnc2)c1 (configuration not stated) | 10.1% (inactive) | –
CCCn1c(C)cc(/C=C(\C#N)C(=O)OCC(=O)Nc2cc(OC)c(OC)c(OC)c2)c1C | -0.7% (inactive) | –
N#Cc1ccccc1CN1C(=O)S/C(=C/c2cccn2-c2cccc(C(=O)O)c2)C1=O | 37.4% (active) | 65.8%
COc1ccc(-c2csc(NC3OC(=O)c4ccccc43)n2)cc1 (configuration not stated) | -0.5% (inactive) | –
COc1ccc(Cc2nc3ccc(C(=O)NCC4CCOCC4)cc3o2)cc1OC | 11.1% (inactive) | –
COc1ccc(NS(=O)(=O)c2ccc(N3CCOCC3)c(NC(=O)c3ccccc3Br)c2)cc1 | 3.8% (inactive) | –
CN1CCCC(OC(=O)COc2ccc(Br)cc2)C1 (configuration not stated) | 0.4% (active) | 55%
NS(=O)(=O)c1cccc(NC(=O)CC23CC4CC(CC(Br)(C4)C2)C3)c1 | -11.5% (inactive) | –

Structure (SMILES) | inhibition (at 35 µM) | inhibition (confirmation repeats, at 20 µM)
N#Cc1cccc(CN2CCC(=O)N([C@H](CO)c3ccccc3)CC2)c1 | 5.7% (inactive) | –
Cn1c(=O)n(C)c2cc(C(=O)Nc3ccc4c(c3)OCO4)ccc21 | 9.8% (inactive) | –
CCC(=O)Nc1ccc(S(=O)(=O)Nc2c(NC)c3ccccc3oc2=O)cc1 | 0.6% (inactive) | –
CCCC1=Nc2cc(C(=O)NCCN3CCCC3)ccc2Sc2ccccc21 | -16.5% (inactive) | –
COc1ccccc1-n1c(-c2cc(-c3ccco3)[nH]n2)n[nH]c1=S | 39% (active) | 56.9%
Cc1c(C(=O)N2CCN(c3ccc(F)cc3)CC2)oc2c1C(=O)CCC2 | 5.7% (inactive) | –
O=C(CCN1C(=O)[C@@H]2Cc3ccccc3CN2C1=O)NCc1ccccc1 | 1.7% (inactive) | –
COc1cc([C@H](Cc2ccccc2)NC(C)=O)oc(=O)c1 | 76.2% (active) | –
Cc1ccc(C(=O)Nc2nnc(-c3cccs3)s2)cc1C | 4.7% (inactive) | –
C[N+]1(CCNC(=O)/C=N/O)CCCCC1 | 63.4% (active) | –
Clc1ccc(CN2CCCCCC2)cc1Cl | 17.8% (inactive) | –
C=CCNc1nnc(SCC(=O)N2CCCCC2)c2ccccc12 | 116% (active) | 56.4%
Cc1cc(C)c2nc(-c3ccco3)cc(C(=O)O)c2c1 | 91.2% (active) | –
CC(C)(C)OC(=O)NC(Cc1ccccc1)C(=O)NC(CSC1CCCCO1)C(=O)NN (configuration not stated) | 1.1% (inactive) | –
CCc1ccc(CNC(=O)C2CCN(c3nnc(C)c4c(C)n(-c5ccc(C)cc5)nc34)CC2)cc1 | -22.4% (inactive) | –
Cc1cccc(-c2nnc(SCC(=O)O)n2Cc2ccccc2)c1 | 0.6% (inactive) | –
COc1ccc(-c2nn(-c3ccccc3)cc2/C=C2/SC(=S)N(CCCC(=O)O)C2=O)c(C)c1 | 4.8% (inactive) | –
O=C(Cc1ccccc1)n1nc(-c2ccccc2)nc1NCc1ccco1 | -0.2% (inactive) | –
Cc1c(-c2ccccc2)nc(N)c(C#N)c1-c1cccs1 | -3.2% (inactive) | –
Cc1ccc(S(=O)(=O)N2CC(C)N(S(C)(=O)=O)C2)cc1 (configuration not stated) | 2% (inactive) | –
O=C(NCCCN1CCOCC1)c1cc(-c2ccccc2F)no1 | -8% (inactive) | –
CCCSc1nc(NCc2ccco2)c2c3c(sc2n1)COC(C)(CC)C3 (configuration not stated) | 9.5% (inactive) | –
Cc1cccc(C(=O)N2CCCC(Nc3ccc(C(C)C)cc3)C2)n1 (configuration not stated) | 6.3% (inactive) | –

Structure (SMILES) | inhibition (at 35 µM) | inhibition (confirmation repeats, at 20 µM)
COc1cc(/C=N\Nc2ccc([N+](=O)[O-])cn2)ccc1OCC(=O)O | 13.3% (inactive) | –
CC1CCN(S(=O)(=O)c2ccc3c(c2)n(C)c(=O)n3C)CC1 | -1.1% (inactive) | –
Cc1nnc(NC(=O)/C=C/c2ccco2)s1 | -3.5% (inactive) | 8.4%
Cc1cc(F)ccc1S(=O)(=O)N1CCCOC1CNC(=O)C(=O)NCCC1=CCCCC1 (configuration not stated) | 0.9% (inactive) | –
Cc1ccc(-c2csc(N(Cc3ccco3)C(=O)c3cccs3)n2)cc1 | -9.4% (inactive) | –
O=C(CC12CC3CC(CC(C3)C1)C2)NCc1ccco1 | -13.1% (inactive) | –
O=C1CCN(CCc2ccccc2)CCN1CCOc1ccccc1 | 7.2% (inactive) | –
Cc1cc(/C=C2/C(=N)N3C(=NC2=O)SN=C3S(C)(=O)=O)c(C)n1-c1ccccc1 | -5.5% (inactive) | 11.8%
CCn1nnnc1SCC(=O)Nc1ccc(N(C)C)cc1 | 1.4% (inactive) | –
O=C1CN(C(=O)c2cc(F)cc(F)c2)c2ccccc2N1 | -2.2% (inactive) | –
COCCn1c(N)c(N(Cc2ccccc2)C(=O)C2CCCCC2)c(=O)[nH]c1=O | 4.9% (inactive) | –
Cc1cnc(C)c(N2CCN(C(=O)C3CCC(=O)N(CCc4cccc(F)c4)C3)CC2)n1 (configuration not stated) | 4.1% (inactive) | –
COc1ccc(N2CCN(C(=S)Nc3ccc(S(N)(=O)=O)cc3)CC2)cc1 | -0.4% (inactive) | –
CC(C)(C)OC(=O)NNc1c2ccccc2nc2ccccc12 | -1.9% (inactive) | –
COCCn1c(SCC(=O)Nc2nc(C)cs2)nnc1C(C)C | 2.9% (inactive) | –
O=C(OCc1cc2ccccc2[nH]c1=O)c1cccnc1 | -2.2% (inactive) | –
Cc1ccc(C(=O)OC2CCCN(C)C2)cc1 (configuration not stated) | -1.5% (inactive) | –
COc1ccc(CNC(=O)c2cc3c(=O)n4ccccc4nc3n(CC3CCCO3)c2=N)cc1 (configuration not stated) | -5.2% (inactive) | –
Cc1ccc(C(=O)O)cc1-c1ccc(/C=C2\SC(=O)N(CC(=O)Nc3ccc4c(c3)OCO4)C2=O)o1 | 62.5% (active) | –
CCOc1ccccc1/C=c1\sc2nc(-c3ccco3)nn2c1=O | 53% (active) | –
CCC(=O)N1CCCc2ccccc21 | 59.1% (active) | –
Cc1cc(=O)[nH]c(SCc2cccc(F)c2)n1 | -3.3% (inactive) | –
CCCCOC(=O)Cn1c(=O)n(CC(=O)OCCCC)c2cc(C)ccc21 | -8.1% (inactive) | –

Structure (SMILES) | inhibition (at 35 µM) | inhibition (confirmation repeats, at 20 µM)
CC(C)[C@@H](C(=O)O)N(Cc1cccc(CN([C@H](C(=O)O)C(C)C)S(C)(=O)=O)c1)S(C)(=O)=O | 4.8% (inactive) | –
O=C(O)c1cc(S(=O)(=O)N(Cc2ccccc2)c2cccc(C(F)(F)F)c2)ccc1Cl | 7.3% (inactive) | –
Fc1cc(F)c2nc(N3CCOCC3)sc2c1 | 6.9% (inactive) | –
Cn1c(=O)oc2cc(S(=O)(=O)NCCC(=O)NCc3ccccc3Cl)ccc21 | 1% (inactive) | –
NC(=O)c1c(Nc2nc3c(F)cccc3s2)sc2c1CCCC2 | -15.3% (active) | 73.7%
CC1CSc2nnc(CCc3ccccc3)n21 (configuration not stated) | -2.9% (inactive) | –
CN(C(=O)COC(=O)c1nc(Cl)ccc1Cl)C1CCS(=O)(=O)C1 (configuration not stated) | 1.3% (inactive) | –
Cn1cccc1/C=C1\SC(=O)N(CC(=O)Nc2ccc(F)cc2)C1=O | 2.5% (inactive) | –
CCOC(=O)c1ccccc1NC(=O)COC(=O)CCC(=O)N1CCOCC1 | -1.1% (inactive) | –
Cc1ccc(-n2ncc3c2CCCC3NC(=O)c2cnccn2)cc1C (configuration not stated) | 5.7% (inactive) | –
COc1ccc2cc(C(=O)NCC3CCCO3)[nH]c2c1 (configuration not stated) | 0.3% (inactive) | –
CC(C)=CCN1CCN(CCCc2ccccc2)CC1CCO (configuration not stated) | -4.3% (inactive) | –
O=C(CN1CCC(O)(c2cccc(C(F)(F)F)c2)CC1)NCCc1ccccc1 | -5% (inactive) | –
O=C(NCc1ccco1)/C(=C/c1ccco1)NC(=O)c1ccccc1 | -4% (inactive) | –
Cc1ccc(C(=O)Oc2coc(CSc3nnc(NC(=O)c4cccs4)s3)cc2=O)cc1C | -2.3% (active) | 88.5%
Cc1ccc2cc(C)c(N3CCN(c4ccc(F)cc4)CC3)nc2c1 | -13.2% (inactive) | –
Cc1ccc2c(c1)N(CC(=O)N1CCOCC1)C(=O)CO2 | 2.5% (inactive) | –
O=C(CNC(=O)c1ccc(Br)o1)NCC1CCCO1 (configuration not stated) | -3.6% (inactive) | –
Cc1cc(C)n2nc(SCC(N)=O)nc2n1 | 51.5% (active) | 81.1%
CCn1c(=O)c2ccccc2n(CC(=O)N2CCCc3ccccc32)c1=O | -1.4% (inactive) | –
COCC(C)n1c(C)cc(C(=O)COc2ccc(C)nc2[N+](=O)[O-])c1C (configuration not stated) | -2.1% (active) | 57.1%

From PubChem BioAssay AID2014 (Sanford-Burnham Center for Chemical Genomics, 2009)
